A short description of assay [1]: Cytometric Cell-Based qHTS for Inhibitors of the mTORC1 Signaling Pathway in MEF (Tsc2-/-, p53-/-) Cells (AID 2660).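 Note: Tsc2 and p53 null MEFs carrying empty vector with compound for 24 h; percent of cells above a phospho-rpS6 to PI ratio cutoff in each well; series mostly up to about 38 µM.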 In outline:
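Cells are plated, treated with compound for 24 hrs at 37 degree Celsius, then fixed, blocked and immunostained for phospho-rpS6 Ser235/236. Propidium iodide counterstain follows. Per-well % positive cells is derived from the PI-normalized phospho-S6 signal.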

Assay [2] in a line: High Content Imaging Cell-Based qHTS for Inhibitors of the mTORC1 Signaling Pathway in MEF (Tsc2-/-, p53-/-) Cells (AID 2666).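 Note: percent of cells scored positive for phospho-rpS6 Ser235/236 immunostaining by imaging.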 The essentials:
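MEF Tsc2-/- p53-/- (empty vector), DMEM/10% FBS; cpd 24 h 37 °C; PFA fix, Alexa-488 p-rpS6 S235/236 Ab, Hoechst; imaged; rapamycin-defined inhibition; % positive cells/well.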
On the technique in general: In qHTS, concentration-response curves come from the screen itself.

Assay [3] is described as follows: High Content Imaging Cell-Based qHTS for Inhibitors of the mTORC1 Signaling Pathway in MEF Cells (AID 2667).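 Note: Tsc2-/- p53-/- MEFs stably re-expressing wild-type Tsc2 exposed 24 h; series mostly up to about 38 µM.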 The essentials: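 Read-out is the share of phospho-rpS6-positive cells per well, from Hoechst-normalized Alexa-488 Ser235/236 staining imaged on IN Cell. Cells: WT Tsc2-expressing Tsc2-/-, p53-/- MEFs exposed to compound for 24 hrs.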
A short description of assay [4]: Cytometry Cell-Based qHTS for Inhibitors of the mTORC1 Signaling Pathway in MEF cells (AID 2668).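 Note: Tsc2-/- p53-/- mouse embryonic fibroblasts stably re-expressing wild-type Tsc2; percent cells positive for phospho-rpS6 Ser235/236 relative to propidium iodide stain; series mostly up to about 38 µM.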 In outline:
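Tsc2-/-, p53-/- MEFs re-expressing WT Tsc2; cpd 24 hrs, 37 degree Celsius; PFA fix, Alexa-488 p-rpS6 (Ser235/236) Ab 2 hrs RT, PI counterstain; Acumen 488nm scan; p-S6/PI ratio → % positive cells; PI count = viability.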

The target in assay [5] is Ubiquitin carboxyl-terminal hydrolase 2 (Homo sapiens) (UniProt O75604). The assay is described as follows: qHTS Validation Assay for Inhibitors of Ubiquitin-specific Protease USP2a Using CHOP2 as the Reporter (AID 463106). The essentials:
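Fluorescence read-out at Ex 485nm/Em 531nm after 60min RT, following addition of 25nM Ub-CHOP2 plus 25nM reporter substrate to USP2 core (10nM) pretreated 30min with compound. Data normalized to NEM full inhibition; concentration-response curves fitted.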

The target of assay [6] is DNA polymerase III PolC-type (Bacillus subtilis (strain 168)) (UniProt P13267). Put plainly: qHTS Validation Assay for the Inhibitors of DNA Replication in Gram-Positive Bacteria (AID 485295).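 Note: reconstituted holoenzyme with PolC plus beta clamp SSB and primase; PicoGreen fluorescence of double-stranded DNA made on primed circular M13 template; series mostly up to about 57 µM.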 In outline:
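First, compound is mixed with the reconstituted replication complex and held at room temperature. Next, circular single-stranded M13Gori with nucleotides starts synthesis. Finally, PicoGreen in EDTA halts the reaction and stains double-stranded product for fluorescence reading.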

Assay [7] deals with Tumor susceptibility gene 101 protein (Homo sapiens) (UniProt Q99816). The assay is described as follows: qHTS Validation Assay for Iinhibitors of HIV-1 Budding by Blocking the Interaction of PTAP/TSG101 (AID 485342; calls by dose curve). The essentials:
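Binding of a FITC-tagged PTAP-motif peptide (50 nM) to the Tsg101 binding domain (10 uM) is monitored by fluorescence polarization. Compounds are pin-delivered before peptide addition, and incubation runs 20 min at room temperature.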

For assay [8], the target named is Beta-2 adrenergic receptor (Homo sapiens) (UniProt P07550). Put plainly: qHTS validation assay of beta-arrestin-biased ligands of beta2-adrenergic receptor (AID 485366). In outline:
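Compound series up to 46 microM applied to beta2-AR/beta-arrestin Tango cells, 18 hr, 37 degrees C, 5% CO2. Read-out: tTA-driven luciferase luminescence, converted to %Activity; concentration-response curves assigned curve classes.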

Assay [9] addresses ATP-dependent 6-phosphofructokinase (Trypanosoma brucei brucei) (UniProt O15648). The assay is described as follows: qHTS Validation Assay to Find Inhibitors of T. brucei phosphofructokinase (AID 485368). Note: potency is the fitted concentration of half-maximal effect. The essentials: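 qHTS format, up to 57 uM. PFK 1.25 nM; F6P 0.5 mM; ATP 0.1 mM; 5 mM MgCl2, 0.01% Tween20, 0.1% BSA; 0.1 M TEA pH 8.0; 45 min RT; ADP-Glo readout; no-enzyme control = full inhibition.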

The target of assay [10] is Thioredoxin reductase 1, cytoplasmic (Rattus norvegicus) (UniProt O89049). The assay is described as follows: qHTS Assay for Substrates of Mammalian Selenoprotein Thioredoxin Reductase 1 (TrxR1) (AID 488772).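 Note: series mostly up to about 57 µM; a drop in NADPH fluorescence below the no-compound background marks a TrxR1 substrate.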 The essentials: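 In this dual-purpose format, potential substrates are identified from the first fluorescence read after selenite addition, not from the 8-minute delta. Rat enzyme is preincubated with NADPH and then with compound at ~22 deg C.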
Sequence of Thioredoxin reductase 1, cytoplasmic (Rattus norvegicus) (O89049 whole entry, looked up): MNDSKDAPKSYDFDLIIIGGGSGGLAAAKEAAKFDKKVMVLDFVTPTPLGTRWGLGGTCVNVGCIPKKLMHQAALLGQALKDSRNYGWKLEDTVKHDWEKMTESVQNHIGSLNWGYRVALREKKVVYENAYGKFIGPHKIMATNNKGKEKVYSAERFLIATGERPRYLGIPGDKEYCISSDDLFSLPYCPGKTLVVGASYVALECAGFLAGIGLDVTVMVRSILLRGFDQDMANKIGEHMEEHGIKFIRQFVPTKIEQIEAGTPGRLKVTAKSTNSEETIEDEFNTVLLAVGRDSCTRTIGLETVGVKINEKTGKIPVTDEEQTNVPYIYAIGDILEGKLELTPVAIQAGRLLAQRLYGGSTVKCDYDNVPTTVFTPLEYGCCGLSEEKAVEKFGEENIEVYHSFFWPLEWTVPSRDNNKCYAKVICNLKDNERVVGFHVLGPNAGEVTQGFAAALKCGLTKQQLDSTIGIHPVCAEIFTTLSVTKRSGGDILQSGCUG

Assay [11] concerns the target Flap endonuclease 1 (Homo sapiens) (UniProt P39748). The assay is described as follows: qHTS Validation Assay for the Inhibitors of Human Flap endonuclease 1 (FEN1) (AID 488816). The essentials: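 Enzyme reagent 10 nM; cpds pinned; 15 min RT preinc.; substrate 50 nM final; reads t=0 and 15 min; no-enzyme buffer wells as neg. control; normalized data, 4-parameter Hill fit.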

Assay [12] addresses M-phase phosphoprotein 8 (Homo sapiens) (UniProt Q99549). The assay is described as follows: qHTS Validation Assay for Inhibitors for MPP8 Chromodomain Interactions with Methylated Histone Tails (AID 488949). Note: nearly all actives have a fitted effect of over 55% in size. Note: potency is the fitted concentration of half-maximal effect. In outline:
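50 nM MPP8 + 50 nM b-H3K9me3 peptide, PBS pH 7.4/0.01% Tween-20, 30 min RT; + cpd 30 min RT; + AlphaScreen donor/Ni-chelate acceptor beads 10 ug/mL final, 30 min dark; luminescence read.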

Assay [13] deals with Chromobox protein homolog 1 (Homo sapiens) (UniProt P83916). The assay is described as follows: qHTS Validation Assay for Inhibitors of HP1-beta Chromodomain Interactions with Methylated Histone Tails (AID 488953). Note: nearly all actives have a fitted effect of over 50% in size. Note: potency is the fitted concentration of half-maximal effect. In outline: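 AlphaScreen proximity readout: streptavidin donor and Ni-chelate acceptor beads, 10 ug/mL final, 30 min dark, RT. Complex of 50 nM HP1-beta and 50 nM b-H3(1-18)K9me3 formed 30 min, then compound-treated 30 min; PBS pH 7.4/0.01% Tween-20.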
Sequence of Chromobox protein homolog 1 (Homo sapiens) (P83916 whole entry, looked up): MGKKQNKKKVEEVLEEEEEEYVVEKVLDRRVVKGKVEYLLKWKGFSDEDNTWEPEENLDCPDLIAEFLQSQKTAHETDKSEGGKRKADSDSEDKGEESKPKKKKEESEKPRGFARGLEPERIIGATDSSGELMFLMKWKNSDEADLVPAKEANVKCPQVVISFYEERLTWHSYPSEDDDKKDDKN

Assay [14] concerns the target Thioredoxin reductase 1, cytoplasmic (Rattus norvegicus) (UniProt O89049). The assay is described as follows: qHTS Assay for Inhibitors of Mammalian Selenoprotein Thioredoxin Reductase 1 (TrxR1) (AID 488773).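 Note: drop in NADPH fluorescence over an 8 min run after selenite addition; series mostly up to about 57 µM; nearly all actives have a fitted effect of over 40% in size.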 Particulars: Potency: inhibition. In outline: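 Inhibition is scored from the loss of NADPH fluorescence between first and last reads of an 8-min kinetic run. Selenite (400 uM) was the substrate, added after 15 min compound preincubation at room temperature.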

Assay [15] is described as follows: qHTS Validation Assay to Find Inhibitors of Chronic Active B-Cell Receptor Signaling (AID 485345; active = well fitted curve in the direction sought with a large enough effect in the main read-out, with a control signal flat, not every such curve was filed as active). The essentials:
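TMD8 ABC-DLBCL cells stably carrying doxycycline-inducible IkappaBalpha–green luciferase fusion plus unfused red luciferase; compounds 46 uM to 3 nM, 4 h at 37C with doxycycline. Corrected green/red luminescence ratio normalized to 10 uM MG-132 and basal cell wells; curves fitted.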

A short description of assay [16]: Quantitative high throughput screen for delayed death inhibitors of the malarial parasite plastid, 96 hour incubation (AID 488745). Note: nearly all actives have a fitted effect of over 70% in size. Note: potency is the fitted concentration of half-maximal effect. The essentials:
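Luciferase-expressing P. falciparum, infected RBCs 2% Hct/0.1% parasitemia (final); 96 h cpd exposure, 37 C, 5% CO2; RPMI 1640 + 0.5% Albumax, bicarbonate, gentamycin. Readout: luminescence loss = growth inhibition.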

The nature of assay [17]: Quantitative high throughput screen for delayed death inhibitors of the malarial parasite plastid, 48 hour incubation (AID 488752). Note: nearly all actives have a fitted effect of over 65% in size. Note: potency is the fitted concentration of half-maximal effect. In outline: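 Luciferase-expressing P. falciparum in RBCs, 2% Hct, 0.1% parasitemia final; RPMI 1640 + 0.5% Albumax; 48 h, 37 C, 5% CO2; luminescence readout, signal drop = growth inhibition.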

Results on eight compounds are retold here after PubChem BioAssay (NCATS).

Records with an inconclusive call do not appear. Activity calls are given as the source filed them. Unless noted, calls come from the whole dose curve; as a rule, active = well fitted curve in the direction sought with a large enough effect; inconclusive = small, poorly fitted or top-dose-only effect, or another doubt; inactive = no such curve, though single readings can be large; an effect the other way counts as inactive or inconclusive.

Sequence of Tumor susceptibility gene 101 protein (Homo sapiens) (Q99816 whole entry, looked up, the tested form may be a part): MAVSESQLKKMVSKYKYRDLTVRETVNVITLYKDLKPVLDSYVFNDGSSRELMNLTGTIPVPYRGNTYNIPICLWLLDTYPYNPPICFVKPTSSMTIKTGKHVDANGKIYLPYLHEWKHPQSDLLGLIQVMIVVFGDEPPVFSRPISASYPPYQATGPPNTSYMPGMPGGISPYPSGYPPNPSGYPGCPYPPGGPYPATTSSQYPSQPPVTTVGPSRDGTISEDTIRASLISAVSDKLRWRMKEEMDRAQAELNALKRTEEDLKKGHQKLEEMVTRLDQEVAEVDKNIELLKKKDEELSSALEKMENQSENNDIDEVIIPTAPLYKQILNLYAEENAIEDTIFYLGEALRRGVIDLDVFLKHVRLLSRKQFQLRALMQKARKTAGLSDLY
Sequence of Flap endonuclease 1 (Homo sapiens) (P39748 whole entry, looked up): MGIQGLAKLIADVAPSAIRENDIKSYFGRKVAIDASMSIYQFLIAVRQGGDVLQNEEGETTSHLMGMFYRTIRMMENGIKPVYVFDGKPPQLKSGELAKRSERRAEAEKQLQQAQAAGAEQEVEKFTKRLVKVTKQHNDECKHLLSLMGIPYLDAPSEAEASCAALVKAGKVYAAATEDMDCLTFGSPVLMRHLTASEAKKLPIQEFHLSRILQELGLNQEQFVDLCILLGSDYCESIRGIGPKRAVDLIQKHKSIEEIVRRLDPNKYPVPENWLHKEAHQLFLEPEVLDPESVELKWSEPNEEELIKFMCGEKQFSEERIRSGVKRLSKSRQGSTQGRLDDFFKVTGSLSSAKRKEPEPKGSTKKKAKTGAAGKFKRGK
Sequence of DNA polymerase III PolC-type (Bacillus subtilis (strain 168)) (P13267 whole entry, looked up): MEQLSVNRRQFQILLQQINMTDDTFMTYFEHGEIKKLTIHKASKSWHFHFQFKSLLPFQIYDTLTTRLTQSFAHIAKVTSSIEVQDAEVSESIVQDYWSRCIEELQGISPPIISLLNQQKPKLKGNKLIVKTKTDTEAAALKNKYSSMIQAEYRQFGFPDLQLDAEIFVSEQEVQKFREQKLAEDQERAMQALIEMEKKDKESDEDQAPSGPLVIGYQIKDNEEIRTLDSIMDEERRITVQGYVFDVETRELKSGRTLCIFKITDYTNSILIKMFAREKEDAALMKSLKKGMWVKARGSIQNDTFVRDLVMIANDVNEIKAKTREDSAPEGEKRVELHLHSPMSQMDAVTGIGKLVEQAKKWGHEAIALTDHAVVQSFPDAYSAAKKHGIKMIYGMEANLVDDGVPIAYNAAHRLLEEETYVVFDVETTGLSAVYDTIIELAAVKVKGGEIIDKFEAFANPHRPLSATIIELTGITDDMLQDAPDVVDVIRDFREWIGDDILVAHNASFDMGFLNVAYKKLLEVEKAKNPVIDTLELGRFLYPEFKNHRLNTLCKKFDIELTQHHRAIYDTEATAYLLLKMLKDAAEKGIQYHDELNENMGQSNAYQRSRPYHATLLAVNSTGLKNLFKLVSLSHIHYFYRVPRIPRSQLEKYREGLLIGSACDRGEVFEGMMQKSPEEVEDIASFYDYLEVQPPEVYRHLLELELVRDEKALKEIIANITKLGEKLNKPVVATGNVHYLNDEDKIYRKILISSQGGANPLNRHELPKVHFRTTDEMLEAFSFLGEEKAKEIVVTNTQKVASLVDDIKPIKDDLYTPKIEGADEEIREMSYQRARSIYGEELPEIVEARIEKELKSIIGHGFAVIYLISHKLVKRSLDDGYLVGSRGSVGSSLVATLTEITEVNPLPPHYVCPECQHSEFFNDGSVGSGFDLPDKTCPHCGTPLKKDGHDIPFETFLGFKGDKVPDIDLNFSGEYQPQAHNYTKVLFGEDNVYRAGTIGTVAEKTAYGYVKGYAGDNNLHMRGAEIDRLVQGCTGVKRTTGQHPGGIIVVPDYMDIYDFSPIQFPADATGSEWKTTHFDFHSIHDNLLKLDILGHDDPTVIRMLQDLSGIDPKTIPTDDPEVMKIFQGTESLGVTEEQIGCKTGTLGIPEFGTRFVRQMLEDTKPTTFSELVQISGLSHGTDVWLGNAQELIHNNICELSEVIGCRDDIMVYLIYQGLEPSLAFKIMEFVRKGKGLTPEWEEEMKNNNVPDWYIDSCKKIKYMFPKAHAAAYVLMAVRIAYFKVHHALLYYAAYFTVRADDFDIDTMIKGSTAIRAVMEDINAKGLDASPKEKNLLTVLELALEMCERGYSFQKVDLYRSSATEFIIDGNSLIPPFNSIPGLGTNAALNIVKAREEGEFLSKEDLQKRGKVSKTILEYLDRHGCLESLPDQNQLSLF
Sequence of Ubiquitin carboxyl-terminal hydrolase 2 (Homo sapiens) (O75604 whole entry, looked up): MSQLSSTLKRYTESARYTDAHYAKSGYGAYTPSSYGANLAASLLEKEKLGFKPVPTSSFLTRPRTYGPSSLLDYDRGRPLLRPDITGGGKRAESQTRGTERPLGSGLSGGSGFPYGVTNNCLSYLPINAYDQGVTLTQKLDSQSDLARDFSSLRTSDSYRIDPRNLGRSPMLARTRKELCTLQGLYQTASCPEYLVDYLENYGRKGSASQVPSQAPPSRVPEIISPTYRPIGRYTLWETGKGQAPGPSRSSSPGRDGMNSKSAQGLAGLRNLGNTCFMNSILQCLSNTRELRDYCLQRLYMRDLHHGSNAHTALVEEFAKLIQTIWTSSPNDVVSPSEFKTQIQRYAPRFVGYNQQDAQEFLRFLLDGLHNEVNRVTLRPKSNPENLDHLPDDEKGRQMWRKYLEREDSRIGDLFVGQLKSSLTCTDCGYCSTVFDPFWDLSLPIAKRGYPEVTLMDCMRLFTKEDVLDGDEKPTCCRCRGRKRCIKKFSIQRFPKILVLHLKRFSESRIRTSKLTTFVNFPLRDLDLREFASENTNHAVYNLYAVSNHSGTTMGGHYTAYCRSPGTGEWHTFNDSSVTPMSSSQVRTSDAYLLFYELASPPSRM
Sequence of M-phase phosphoprotein 8 (Homo sapiens) (Q99549 whole entry, looked up): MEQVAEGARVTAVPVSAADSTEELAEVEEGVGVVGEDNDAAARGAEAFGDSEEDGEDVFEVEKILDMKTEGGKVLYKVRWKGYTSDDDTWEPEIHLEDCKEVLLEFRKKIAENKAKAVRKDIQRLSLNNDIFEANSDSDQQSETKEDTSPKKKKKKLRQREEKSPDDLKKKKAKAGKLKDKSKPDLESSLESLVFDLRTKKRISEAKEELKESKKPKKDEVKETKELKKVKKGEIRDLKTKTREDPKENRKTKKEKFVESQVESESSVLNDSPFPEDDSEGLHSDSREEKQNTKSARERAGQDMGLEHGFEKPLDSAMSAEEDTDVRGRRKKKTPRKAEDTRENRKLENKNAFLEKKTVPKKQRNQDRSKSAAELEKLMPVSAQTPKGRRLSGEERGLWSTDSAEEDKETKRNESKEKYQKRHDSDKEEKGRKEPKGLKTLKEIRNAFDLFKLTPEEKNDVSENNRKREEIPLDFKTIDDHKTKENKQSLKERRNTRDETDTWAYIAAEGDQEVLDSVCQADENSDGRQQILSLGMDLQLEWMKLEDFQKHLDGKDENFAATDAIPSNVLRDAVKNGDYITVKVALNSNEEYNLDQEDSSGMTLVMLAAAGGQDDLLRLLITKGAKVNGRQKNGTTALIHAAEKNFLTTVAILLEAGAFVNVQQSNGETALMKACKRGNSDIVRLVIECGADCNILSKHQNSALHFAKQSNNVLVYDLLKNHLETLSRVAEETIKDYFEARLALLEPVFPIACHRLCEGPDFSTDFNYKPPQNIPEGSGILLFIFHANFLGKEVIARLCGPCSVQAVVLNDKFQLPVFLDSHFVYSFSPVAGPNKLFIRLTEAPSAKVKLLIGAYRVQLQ
Sequence of Beta-2 adrenergic receptor (Homo sapiens) (P07550 whole entry, looked up): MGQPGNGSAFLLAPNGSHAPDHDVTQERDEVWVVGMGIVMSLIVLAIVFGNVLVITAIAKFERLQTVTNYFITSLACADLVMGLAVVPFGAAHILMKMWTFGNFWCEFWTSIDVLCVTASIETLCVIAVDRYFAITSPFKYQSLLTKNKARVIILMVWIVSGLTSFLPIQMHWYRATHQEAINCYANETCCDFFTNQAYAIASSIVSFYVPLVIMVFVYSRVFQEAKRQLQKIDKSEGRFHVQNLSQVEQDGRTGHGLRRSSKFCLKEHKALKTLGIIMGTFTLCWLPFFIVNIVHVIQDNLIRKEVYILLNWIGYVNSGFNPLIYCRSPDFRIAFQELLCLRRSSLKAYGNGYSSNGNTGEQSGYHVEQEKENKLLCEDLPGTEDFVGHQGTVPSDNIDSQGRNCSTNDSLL

Take `O=[N+]([O-])c1ccc(CSc2ncnc3c2ncn3[C@@H]2O[C@H](CO)[C@@H](O)[C@H]2O)cc1`: the compound was called inactive in assay [1], in assay [7] and in [8]. The Potency entry in [2], in [3], in assay [4], in [5], in [6] and in assay [10] was “inactive” throughout. The Potency result in assay [11], in assay [12] and in [13] was “inactive” throughout. Also, the Potency in assay [9] was 15.1 µM (active).

As for `C[C@@H](NC(=O)/C(C#N)=C/c1ccc(O)c(O)c1)c1ccccc1`, the result in [1], in [7] and in assay [8] was inactive. The Potency result in assay [2], in assay [3], in assay [4], in assay [5], in [6] and in [11] was “inactive” in each case. Further, the Potency in [12] was 10 µM (active); in assay [13], 8.91 µM (active).

`C#C[C@]1(O)CC[C@H]2[C@@H]3CCC4=Cc5oncc5CC4(C)[C@H]3CCC21C` (some centres not stated): the compound was called inactive in assay [1], in [7] and in assay [8]. The Potency result in assay [2], in [3], in assay [4], in assay [5], in assay [6] and in assay [10] was “inactive” each time. Moreover, the Potency entry in assay [14], in [11], in [12] and in [13] was “inactive” each time.

Regarding `OC[C@H]1O[C@@H](n2cnc3c(NC4CCCC4)ncnc32)[C@H](O)[C@@H]1O`, the result in [1], in assay [7] and in [8] was inactive. For the same compound, the Potency result in assay [2], in assay [3], in assay [4], in [5], in assay [6] and in assay [10] was “inactive” in each case. Also, the Potency entry in [14], in assay [11], in assay [12] and in assay [13] was “inactive” throughout.

For `CCCN(CC1CC1)c1nc(C)nc(Nc2c(Cl)cc(Cl)cc2Cl)c1Cl`, the outcome in [1], in assay [7], in assay [15] and in [8] was inactive. Further, the Potency entry in assay [2], in assay [3], in assay [4], in assay [5], in assay [6] and in assay [10] was “inactive” throughout. Besides, the Potency entry in [14], in assay [11], in assay [12] and in assay [13] was “inactive” each time. Moreover, the Potency was 2.33 µM (active) in [16] and 2.62 µM (active) in assay [17].

Regarding `Cc1ccccc1CNc1ncnc2c1ncn2C1OC(CO)C(O)C1O` (configuration not stated), the result in [1], in assay [7] and in assay [8] was inactive. Also, the Potency result in assay [2], in assay [3], in assay [4], in [5], in [6] and in assay [16] was “inactive” each time. Besides, the Potency entry in assay [17], in assay [10], in assay [14], in [11], in assay [12] and in assay [13] was “inactive” throughout.

On to `COc1ccc(NC(=O)/C=C/c2ccc(Cl)cc2)cc1`, for which the compound was called inactive in assay [1], in assay [7] and in assay [8]. Further, the Potency entry in assay [2], in assay [3], in [4], in assay [5], in assay [6] and in [9] was “inactive” each time. In addition, the Potency entry in assay [10], in assay [11] and in assay [12] was “inactive” throughout.

In the case of `NC(=O)C1=CN(C2OC(COP(=O)(O)OP(=O)(O)OC[C@H]3O[C@@H](n4cnc5c(N)ncnc54)[C@H](OP(=O)(O)O)[C@@H]3O)C(O)C2O)C=CC1` (some centres not stated), the call in [1], in assay [7] and in [8] was inactive. The Potency entry in assay [2], in assay [3], in assay [4], in [5], in assay [6] and in assay [9] was “inactive” in each case. In addition, the Potency result in assay [10], in [14], in assay [11] and in [12] was “inactive” throughout. Besides, in assay [13], the Potency was 0.0053 µM (active).
